These results are taken from PubChem BioAssay (Tox21).

Where “and” joins values, the source holds several entries; their conditions need not be identical. Equal entries are not always repeated. Records with an inconclusive call do not appear. Some structures have more than one record in an assay (separate samples or runs), and their calls can disagree. Calls of active or inactive are those of the source. The call rests on the fitted dose curve; in most records, active means well fitted inhibition curve with a large enough effect in the repeat runs; inconclusive means weak or mixed curves; inactive means no such curve, though single readings can be large or run the other way.
On the % scale 0 is the no-effect control and ±100 the full control effect; potency means the concentration at half of the fitted maximal effect.

Cytochrome P450 2C9 (Homo sapiens), sequence (P11712 whole entry, looked up): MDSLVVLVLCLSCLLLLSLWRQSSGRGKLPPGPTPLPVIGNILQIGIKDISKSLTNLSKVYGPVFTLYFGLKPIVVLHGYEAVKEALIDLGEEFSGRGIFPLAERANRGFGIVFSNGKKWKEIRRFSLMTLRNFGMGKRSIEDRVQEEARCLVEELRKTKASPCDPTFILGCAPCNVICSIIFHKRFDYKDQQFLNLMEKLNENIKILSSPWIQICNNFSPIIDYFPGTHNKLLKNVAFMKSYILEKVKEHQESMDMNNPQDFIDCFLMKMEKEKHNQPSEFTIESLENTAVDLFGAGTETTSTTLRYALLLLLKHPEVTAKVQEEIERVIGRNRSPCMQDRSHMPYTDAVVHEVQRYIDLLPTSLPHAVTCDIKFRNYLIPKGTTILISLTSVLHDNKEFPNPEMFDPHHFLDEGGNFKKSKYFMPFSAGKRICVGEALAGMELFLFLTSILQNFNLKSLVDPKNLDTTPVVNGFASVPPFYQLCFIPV
Cytochrome P450 2C19 (Homo sapiens), sequence (P33261 whole entry, looked up): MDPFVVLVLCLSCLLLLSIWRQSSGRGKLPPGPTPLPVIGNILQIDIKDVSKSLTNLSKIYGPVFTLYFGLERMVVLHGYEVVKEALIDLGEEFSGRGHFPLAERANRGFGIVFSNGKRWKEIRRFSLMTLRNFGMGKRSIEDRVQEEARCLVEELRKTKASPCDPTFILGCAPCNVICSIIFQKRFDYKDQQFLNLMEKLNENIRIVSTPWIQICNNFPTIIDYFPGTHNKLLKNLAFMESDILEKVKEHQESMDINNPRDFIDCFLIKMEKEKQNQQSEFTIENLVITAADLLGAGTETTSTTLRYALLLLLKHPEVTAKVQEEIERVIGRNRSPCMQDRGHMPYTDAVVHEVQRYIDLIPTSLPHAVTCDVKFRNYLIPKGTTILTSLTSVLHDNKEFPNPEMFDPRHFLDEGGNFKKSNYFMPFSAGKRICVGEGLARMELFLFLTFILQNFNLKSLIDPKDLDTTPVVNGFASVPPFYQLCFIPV

The first assay deals with Cytochrome P450 2C19 (Homo sapiens) (UniProt P33261). Nature of the assay: Cytochrome P450 Family 2 Subfamily C Member 19 (CYP2C19) small molecule antagonists: luciferase reporter qHTS assay (AID 1671197). Further: nearly all actives have a fitted effect of over 65% in size. The settings on record: P450-Glo CYP2C19 enzyme, luciferin luminescence, 1 h; series mostly up to 115 µM; activity change, negative = inhibition: at the top concentration. In a few lines:
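Inhibition of CYP2C19 was scored from loss of luminescence in a P450-Glo proluciferin substrate assay, NADPH-started and run 1 h at 37C, with ketoconazole as positive control.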
Regarding `CC/C=C\C/C=C\C/C=C\CCCCCCCC(=O)O`, the Potency was 31.4 µM (active). As for `C1COCCN1`, the Potency result was “inactive”.

Consider `CC1(C)OC(=O)NC1=O`, for which the Potency entry was “inactive”. In the case of `Cc1ccc(S(=O)(=O)NCl)cc1`, the “activity change, negative = inhibition” value was -16.8% (inactive). As to `c1ccc2c(c1)ccc1cc3c(ccc4ccccc43)cc12`, the Potency entry is “inactive”.

In the case of `CC(C)[C@@H]1CC[C@@H](C)CC1=O`, the Potency is 31.7 µM (active) and inactive. For `CC(=O)Nc1ccc2c(c1)Cc1cc(NC(C)=O)ccc1-2`, the Potency result was “inactive”. For `O=[Se](O)O`, the Potency was 56.5 µM (active) and the activity change, negative = inhibition was -23.6% [at 23.6 µM] (inactive). For `C[N+](C)(C)CCO`, the Potency entry was “inactive”. Same read-out and setting: the result for `CC(=O)O[C@]1(C(C)=O)CC[C@H]2[C@@H]3C=C(Cl)C4=CC(=O)CC[C@]4(C)[C@H]3CC[C@@]21C` reads 12.6 µM (active) and 4.36 µM (active); that for `CC[C@]12CCCN3CCc4c(n(c5ccccc45)[C@@](O)(C(=O)OC)C1)[C@@H]32`, 71 µM (active) and inactive; that for `CC(=O)O[C@]1(C(C)=O)CC[C@H]2[C@@H]3C=C(C)C4=CC(=O)CC[C@]4(C)[C@H]3CC[C@@]21C`, 7.1 µM (active) and 6.92 µM (active). For `C=C1C[C@H]2[C@@H]3C=C(C)C4=CC(=O)CC[C@]4(C)[C@H]3CC[C@]2(C)[C@@]1(OC(C)=O)C(C)=O`, the Potency is 28.9 µM (active) and 9.77 µM (active).

In the case of `CCCCCCCCCCCCO`, the Potency was 31.3 µM (active).

On to `CC1=CC(C)(C)Nc2ccccc21`, for which the Potency was 75.6 µM (active). Regarding `C=CCCCCCCCCCC`, the Potency result was “inactive”.

Consider `CC(=O)Oc1c(C)c(C)c2c(c1C)CC[C@@](C)(CCC[C@H](C)CCC[C@H](C)CCCC(C)C)O2`, for which the Potency result was “inactive”. For `C=C[C@H]1CN2CC[C@H]1C[C@H]2[C@H](O)c1ccnc2ccc(OC)cc12`, the “activity change, negative = inhibition” value was -15.2% [at 52.9 µM] (inactive). As to `Cc1ccc(C(C)(C)C)c(O)c1`, the Potency was 30.7 µM (active) and 39.9 µM (active). For the compound `C=CCNCC=C`, the Potency is 39.8 µM (active). On to `Nc1cc(Cl)c(N)c(Cl)c1`, for which the Potency is 8.86 µM (active) and 71 µM (active). On the same count and under the same terms, the result for `CCc1cccc2c3c([nH]c12)C(CC)(CC(=O)O)OCC3` (stereo not given) reads 39.8 µM (active). The same measure, in the same setting: the result for `Nc1cc([N+](=O)[O-])ccc1C(=O)O` reads “inactive”; that for `Clc1ccc(Sc2cc(Cl)c(Cl)cc2Cl)cc1`, 6.92 µM (active) and 3.17 µM (active).

Another assay deals with Cytochrome P450 2C9 (Homo sapiens) (UniProt P11712). Nature of the assay: Cytochrome P450 Family 2 Subfamily C Member 9 (CYP2C9) small molecule antagonists: luciferase reporter qHTS assay (AID 1671198). Further: nearly all actives have a fitted effect of over 50% in size. The conditions noted are these: P450-Glo CYP2C9 enzyme assay, luciferin luminescence; series mostly up to 115 µM; activity change, negative = inhibition: at the top concentration. In a few lines:
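P450-Glo proluciferin substrate with CYP2C9 enzyme; 10 min RT preincubation, then NADPH regeneration 1 h at 37C; luciferin detection reagent 20 min RT, luminescence in relative luminescence units.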
A general note: Reporter assays use an easily measured gene product as a stand-in for the process of interest.
Regarding `CCCOCCO`, the Potency entry was “inactive”.

`CC(=O)Oc1ccc(C(c2ccc(OC(C)=O)cc2)c2ccccn2)cc1`: the Potency was 7.06 µM (active) and 12.3 µM (active). On the same count and under the same terms, the same measure for `COc1ccc2nc(N)sc2c1`: 39.9 µM (active); for `COCCOCCOCCO`: “inactive”; for `CC1(C)NC(=O)N(c2ccc([N+](=O)[O-])c(C(F)(F)F)c2)C1=O`: 10 µM (active) and 7.76 µM (active). Still for that read-out and setting: the same measure for `CC1(C)O[C@@H]2C[C@H]3[C@@H]4C[C@H](F)C5=CC(=O)C=C[C@]5(C)[C@@]4(F)[C@@H](O)C[C@]3(C)[C@]2(C(=O)CO)O1`: 39.9 µM (active). As for `Cc1ccc([N+](=O)[O-])c(C)c1`, the “activity change, negative = inhibition” value is -11.3% (inactive).

With `C/C=C/C(=O)N(CC)c1ccccc1C`, the Potency is 39.9 µM (active). Consider `O=C1CCc2ccccc2O1`, for which the “activity change, negative = inhibition” value was -12.5% (inactive). Consider `OC[C@H]1O[C@@H]2O[C@H]3[C@H](O)[C@@H](O)[C@@H](O[C@H]4[C@H](O)[C@@H](O)[C@@H](O[C@H]5[C@H](O)[C@@H](O)[C@@H](O[C@H]6[C@H](O)[C@@H](O)[C@@H](O[C@H]7[C@H](O)[C@@H](O)[C@@H](O[C@H]1[C@H](O)[C@H]2O)O[C@@H]7CO)O[C@@H]6CO)O[C@@H]5CO)O[C@@H]4CO)O[C@@H]3CO`, for which the Potency entry is “inactive and 3.76 µM (active)”. As to `Brc1nc2ccccc2s1`, the “activity change, negative = inhibition” value is -16.9% (inactive).

Consider `IC(I)I`, for which the Potency was 35.5 µM (active) and 63.3 µM (active). Same read-out and setting: the result for `Nc1ccc2c(c1)C(=O)c1ccccc1C2=O` reads 19.6 µM (active) and 22.4 µM (active). On the same count and under the same terms, the same measure for `CC/C=C\C/C=C\C/C=C\CCCCCCCC(=O)O`: 35.3 µM (active) and 39.9 µM (active). Take `C1COCCN1`: the Potency entry is “inactive”. Same read-out and setting: the result for `CC1(C)OC(=O)NC1=O` reads “inactive”. Consider `Cc1ccc(S(=O)(=O)NCl)cc1`, for which the Potency entry is “inactive and 75.1 µM (active)”. For the compound `c1ccc2c(c1)ccc1cc3c(ccc4ccccc43)cc12`, the Potency entry is “inactive”.

In the case of `CC(C)[C@@H]1CC[C@@H](C)CC1=O`, the Potency result is “inactive”. In the case of `CC(=O)Nc1ccc2c(c1)Cc1cc(NC(C)=O)ccc1-2`, the “activity change, negative = inhibition” value is -12.6% (inactive). In the case of `O=[Se](O)O`, the Potency was 7.11 µM (active). On the same count and under the same terms, the result for `CC(=O)O[C@]1(C(C)=O)CC[C@H]2[C@@H]3C=C(Cl)C4=CC(=O)CC[C@]4(C)[C@H]3CC[C@@]21C` reads 20 µM (active) and 15.5 µM (active). Same read-out and setting: the result for `CC[C@]12CCCN3CCc4c(n(c5ccccc45)[C@@](O)(C(=O)OC)C1)[C@@H]32` reads “inactive”; that for `CC(=O)O[C@]1(C(C)=O)CC[C@H]2[C@@H]3C=C(C)C4=CC(=O)CC[C@]4(C)[C@H]3CC[C@@]21C`, 7.96 µM (active) and 8.71 µM (active); that for `C=C1C[C@H]2[C@@H]3C=C(C)C4=CC(=O)CC[C@]4(C)[C@H]3CC[C@]2(C)[C@@]1(OC(C)=O)C(C)=O`, 22.9 µM (active) and 17.4 µM (active). With `CCCCCCCCCCCCO`, the Potency entry was “inactive and 22.2 µM (active)”. Take `CC1=CC(C)(C)Nc2ccccc21`: the Potency is 12.3 µM (active). `C=CCCCCCCCCCC`: the Potency result was “inactive”. Regarding `CC(=O)Oc1c(C)c(C)c2c(c1C)CC[C@@](C)(CCC[C@H](C)CCC[C@H](C)CCCC(C)C)O2`, the Potency entry is “inactive”. On to `Cc1ccc(C(C)(C)C)c(O)c1`, for which the Potency is 34.4 µM (active) and 71 µM (active). As to `C=CCNCC=C`, the “activity change, negative = inhibition” value is -17.8% (inactive).

For `Nc1cc(Cl)c(N)c(Cl)c1`, the Potency was 15.8 µM (active) and 39.9 µM (active).

On to `CCc1cccc2c3c([nH]c12)C(CC)(CC(=O)O)OCC3` (stereo not given), for which the Potency was 31.6 µM (active) and 34.7 µM (active).

With `Nc1cc([N+](=O)[O-])ccc1C(=O)O`, the “activity change, negative = inhibition” value was -25.6% (inactive).

For the compound `Clc1ccc(Sc2cc(Cl)c(Cl)cc2Cl)cc1`, the Potency result is “inactive”.
